Assay outcomes as filed in PubChem.
ASM inhibitor: Inhibitors of Secretory Acid Sphingomyelinase (S-ASM): qHTS. Sphingomyelin phosphodiesterase (Homo sapiens), P17405. placental ASM, HMU-PC fluorogenic substrate, 60 min. Potency, µM (highest dose often 57.5 µM), usual class: inhibitors. actives 0.006% (n = 340,000). AID 504937, 2011
Target sequence (P17405 47-631 limits assumed): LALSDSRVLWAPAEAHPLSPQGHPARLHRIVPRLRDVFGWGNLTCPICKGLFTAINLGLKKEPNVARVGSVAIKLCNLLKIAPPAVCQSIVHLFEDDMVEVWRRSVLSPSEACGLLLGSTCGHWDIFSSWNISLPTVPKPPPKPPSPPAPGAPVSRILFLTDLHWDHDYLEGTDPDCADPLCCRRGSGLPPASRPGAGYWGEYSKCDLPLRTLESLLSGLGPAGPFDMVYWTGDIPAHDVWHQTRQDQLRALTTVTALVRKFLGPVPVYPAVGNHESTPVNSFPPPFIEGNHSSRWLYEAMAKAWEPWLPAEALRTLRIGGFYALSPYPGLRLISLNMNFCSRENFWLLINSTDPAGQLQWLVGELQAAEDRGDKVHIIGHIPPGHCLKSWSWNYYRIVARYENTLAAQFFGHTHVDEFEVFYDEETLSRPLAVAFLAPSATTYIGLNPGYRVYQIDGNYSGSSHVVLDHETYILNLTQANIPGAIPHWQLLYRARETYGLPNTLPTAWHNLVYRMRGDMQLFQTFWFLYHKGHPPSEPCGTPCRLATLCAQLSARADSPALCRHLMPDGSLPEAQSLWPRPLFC
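Human placenta-derived ASM enzyme was preincubated with compound for 10 minutes at room temperature, then given fluorogenic substrate HMU-PC0 (9 uM final) for 60 minutes at 37 °C; a pH 10 stop preceded fluorescence reading at Ex 386/Em 447 nm.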
IL-1B inflam inh: qHTS for Inhibitors of Inflammasome Signaling: IL-1-beta AlphaLISA Primary Screen; THP-1 LPS/ATP IL-1B secretion, AlphaLISA, 16 h; stronger effect = lower value; actives 4.7% (n = 360,000); activity change, % at 57.5 µM; in the data active means activity change below about -50%; inconclusive means mostly about -30% to -49%
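THP-1 cells pretreated 1 hr with compounds (up to 57.5 uM final), then stimulated with LPS (250 ng/mL final) plus ATP (1.25 mM final); secreted IL-1B measured by AlphaLISA after 16 hr, decreased signal indicating inhibition.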
DT40 TDP1 no CPT: qHTS for Inhibitors of human tyrosyl-DNA phosphodiesterase 1 (TDP1): qHTS in cells in absence of CPT. AID 686978, 2013. Potency, µM (titrated, usually from 46.2 µM), most hits filed as inhibitors. DT40 Tdp1-/- hTDP1 cells, no CPT, ATP luminescence, 48 h. actives 15% (n = 420,000); further: nearly all actives have a fitted effect of over 55% in size
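Luminescent ATP content (CellTiter-Glo) served as the growth readout. Knockout chicken DT40 cells expressing human TDP1 were exposed to compounds without camptothecin for a minimum 48 hr at 37 °C.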
HepG2 viability: qHTS for Inhibitors of TGF-b: Cytotox Counterscreen | Potency, µM (top dose mostly 46.1 µM), usual class: cytotoxic | HepG2 CAGA-GFP viability, ATP luminescence, 18 h | AID 588856, 2011 | actives 0.76% (n = 410,000)
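HepG2 CAGA-GFP cells (1000/well, DMEM with 1% FBS) received compound, then TGF-beta at 500 pg/mL final, and were incubated 18 hours at 37 degrees C. Viability was read by CellTiter-Glo luminescence. Media-only wells were set as complete cell-killing and DMSO as no toxicity.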
DT40 TDP1 CPT: qHTS for Inhibitors of human tyrosyl-DNA phosphodiesterase 1 (TDP1): qHTS in cells in presence of CPT. chicken DT40 Tdp1-/-;hTDP1 cells + 20 nM CPT, ATP luminescence, 48 h. Potency, µM (top dose mostly 46.2 µM), most hits filed as inhibitors. actives 12% (n = 420,000); further: nearly all actives have a fitted effect of over 55% in size
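Chicken DT40 Tdp1-/- cells stably complemented with human TDP1 were seeded at 400 cells/well in medium containing 20 nM camptothecin, exposed to pin-transferred compounds, and grown at 37 °C for at least 48 hr. Viability was read as ATP luminescence.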
TGFb inhibitor: qHTS for Inhibitors of TGF-b | HepG2 CAGA-GFP TGF-b/SMAD3 reporter, GFP fluorescence, 18 h; TGF-beta stimulated, 500 pg/mL final | Potency, µM (top dose mostly 46.1 µM), actives largely listed as inhibitors | actives 1.2% (n = 410,000); further: nearly all actives have a fitted effect of over 65% in size
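Inhibition was scored as loss of TGF-beta-induced (500 pg/mL final, 18 hours, 37 degrees C) GFP in HEPG2 cells carrying a CAGA-GFP reporter, in DMEM with 1% FBS. Well GFP was summed per cell; Activity was normalised to unstimulated and stimulated DMSO wells, then concentration-response fitting.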
Large screens that a line does not name were inactive. An excerpt weighted towards active compounds, which were near 19% of everything screened. Unless noted, the call rests on the fitted dose curve; in most records, active means well fitted curve in the direction sought with a large enough effect; inconclusive means small, poorly fitted or top-dose-only effect, or another doubt; inactive means no such curve, though single readings can be large; an effect the other way counts as inactive or inconclusive.

CC(=O)Nc1ccc(NC(=O)CSc2ncc(C(=O)Nc3ccc(Cl)cc3)c(=O)n2C)cc1	DT40 TDP1 no CPT inconclusive, DT40 TDP1 CPT inconclusive (no result: ASM inhibitor)
Cn1nnnc1SCC(=O)N(C1CCCCC1)C1CCS(=O)(=O)C1 (centres undefined)	none
Fc1ccc(-c2cc(C(F)(F)F)nc(NCc3ccccc3)n2)cc1	DT40 TDP1 no CPT inconclusive, DT40 TDP1 CPT inconclusive (no result: ASM inhibitor, IL-1B inflam inh)
CC(C)OCCCNc1ncnc2c1nc1n2CCCC1	none
COc1ccc(-c2cc(-c3nnc(COC(=O)c4ccncc4)o3)c3ccccc3n2)cc1OC	IL-1B inflam inh inconclusive, DT40 TDP1 no CPT 9.2µM
CCSc1nc2c([nH]c3ccccc32)c(=O)n1C	none
O=C(O)CSCC(=O)Nc1cc(C(F)(F)F)ccc1Cl	none
CC(=O)Nc1ccc(C(=O)NNC(=O)c2cccc(C)c2)cc1	none
Cc1ccc(SC(C)C(=O)Nc2ccc(S(=O)(=O)N3CCOCC3)cc2)cc1 (centres undefined)	DT40 TDP1 no CPT 16µM, DT40 TDP1 CPT inconclusive
COc1ccc(C(=O)Nc2ccccc2C(=O)N/N=C/c2cccc3ccccc23)cc1	DT40 TDP1 no CPT 16µM, DT40 TDP1 CPT 21µM
Cc1ccc(-n2nc(C)c3c(C)cc(=O)n(CC(=O)Nc4cc(Cl)ccc4C)c32)cc1	none (no result: ASM inhibitor, IL-1B inflam inh)
COc1ccc(NC(=O)Nc2ccccc2F)cc1	DT40 TDP1 no CPT 7.9µM, DT40 TDP1 CPT 8.2µM
CC(C)CC1C(=O)N(Cc2cn(CC3CCCCC3)nn2)CCS(=O)(=O)N1Cc1ccc(-c2ccncc2)cc1 (centres undefined)	DT40 TDP1 no CPT 15µM, DT40 TDP1 CPT inconclusive (no result: ASM inhibitor)
CCOC(=O)C1CCN(C(=O)c2ccc(OCC(=O)Nc3cccc(C(F)(F)F)c3)c(OC)c2)CC1	IL-1B inflam inh inconclusive, DT40 TDP1 no CPT 9.2µM, DT40 TDP1 CPT 13µM, TGFb inhibitor inconclusive
CCCNC(=O)CN1C(=O)c2ccccc2Sc2ncccc21	none
Cc1ccc2oc(C(=O)NCC(c3ccco3)N3CCCC3)c(C)c2c1 (centres undefined)	DT40 TDP1 no CPT inconclusive, DT40 TDP1 CPT 29µM
O=C(C[C@H]1C/C=C\C[C@H](Cc2ccc(F)cc2)C(=O)O[C@@H](c2ccccc2)CNC1=O)N[C@@H](CO)Cc1ccccc1	DT40 TDP1 no CPT 11.6µM, DT40 TDP1 CPT 20.6µM, TGFb inhibitor inconclusive
CC1=NN(C(=O)Cc2ccc([N+](=O)[O-])cc2)C(O)(C(F)(F)C(F)(F)F)C1 (centres undefined)	DT40 TDP1 no CPT inconclusive, DT40 TDP1 CPT inconclusive, TGFb inhibitor 11µM
O=C(c1ccc2c(=O)n(Cc3ccccc3)c(=S)[nH]c2c1)N1CCCC1	DT40 TDP1 no CPT inconclusive
O=C1Nc2ccc(C(=O)O)c(O)c2C1=O	none
O=C(C1CCCCC1)N1C[C@@H](O)[C@H](n2cc(-c3ccc(F)cc3)nn2)C[C@@H]1c1ccccc1	DT40 TDP1 no CPT 15µM, DT40 TDP1 CPT inconclusive (no result: ASM inhibitor)
CC1=C(C(=O)N(C(C)C)C(C)C)CC(CC(=O)NCCCCc2ccccc2)C(=O)N1Cc1ccc(C(C)(C)C)cc1 (centres undefined)	DT40 TDP1 no CPT 21µM, HepG2 viability 18µM, DT40 TDP1 CPT 23µM, TGFb inhibitor 11µM (no result: ASM inhibitor)
O=C(O)c1ccccc1C(=O)NCc1ccccc1	none
COc1ccccc1N1CCN(C(=O)c2ccc(CN3CCc4ccccc4C3)cc2)CC1	DT40 TDP1 no CPT inconclusive, DT40 TDP1 CPT 16µM
COc1cc(-c2coc3c(C(=O)NCc4ccccc4)cccc23)ccc1O	IL-1B inflam inh inconclusive, DT40 TDP1 CPT 18µM (no result: ASM inhibitor)
COc1ccccc1CNCc1ccc(OC)c2ccccc12	IL-1B inflam inh -82, DT40 TDP1 no CPT 16µM, DT40 TDP1 CPT inconclusive, TGFb inhibitor inconclusive
Cc1ccc(C(=O)NCC(c2ccco2)N2CCCCC2)s1 (centres undefined)	DT40 TDP1 no CPT inconclusive, DT40 TDP1 CPT inconclusive
COc1ccc(C2CC(=O)N(CC(=O)Nc3ccc(C(C)=O)cc3)c3ccccc3S2)cc1OC (centres undefined)	none (no result: ASM inhibitor, IL-1B inflam inh, DT40 TDP1 no CPT, DT40 TDP1 CPT)
Cc1ccc(Cn2c(CN3CCC(C(=O)NCc4ccccc4C)CC3)cc3ccccc32)cc1	DT40 TDP1 no CPT 16µM, DT40 TDP1 CPT 21µM (no result: ASM inhibitor, IL-1B inflam inh)
Cc1cc(C)cc(OCC(=O)Nc2nonc2-c2ccc(Br)cc2)c1	DT40 TDP1 CPT inconclusive (no result: ASM inhibitor, IL-1B inflam inh)
CCC(=O)c1ccc(OC(C)C(=O)NC2(C#N)CCCCC2)cc1 (centres undefined)	none
COc1ccc(C(=O)N2CCCC2(C#N)c2ccccc2)cc1[N+](=O)[O-] (centres undefined)	DT40 TDP1 no CPT 10µM, DT40 TDP1 CPT 18µM
CCN(CC)S(=O)(=O)c1ccc2c(c1)c(=O)c(C(=O)NCCc1ccc(OC)c(OC)c1)cn2C	DT40 TDP1 no CPT inconclusive, DT40 TDP1 CPT 18.4µM
CCCCOc1ccc(-c2cc3c(=O)n(CC(=O)Nc4ccc(Cl)cc4Cl)ccn3n2)cc1	none (no result: ASM inhibitor, IL-1B inflam inh)
CCOc1ccc(CCNC(=O)c2cn(CC)c3ccc(S(=O)(=O)N4CCc5ccccc5C4)cc3c2=O)cc1OCC	DT40 TDP1 no CPT 11.6µM, DT40 TDP1 CPT 18.4µM, TGFb inhibitor inconclusive (no result: ASM inhibitor, IL-1B inflam inh)
COc1ccc(NC(=O)c2cccc(-c3ccc(O)cc3)c2)cn1	IL-1B inflam inh -74, DT40 TDP1 no CPT 21µM, DT40 TDP1 CPT 15µM
CCn1cc(C(=O)NCCc2ccc(OC)c(OC)c2)c(=O)c2cc(S(=O)(=O)N3CCOCC3)ccc21	DT40 TDP1 no CPT 18.4µM, DT40 TDP1 CPT inconclusive
O=C(c1ccc(N2CCN(C(=O)c3ccc(F)cc3F)CC2)cc1)c1cccc(F)c1	DT40 TDP1 no CPT inconclusive, DT40 TDP1 CPT inconclusive, TGFb inhibitor inconclusive
CC(NC(=O)c1cc(COc2ccccc2)on1)c1nccs1 (centres undefined)	DT40 TDP1 CPT inconclusive
COC(=O)c1cn(NC(=O)c2cc([N+](=O)[O-])ccc2F)c(=O)c2ccccc12	IL-1B inflam inh -93.0, DT40 TDP1 no CPT 4.61µM, DT40 TDP1 CPT 3.26µM
O=C(OCCN1CCCCC1)c1ccccc1Cl	TGFb inhibitor inconclusive
Cc1cccc(-n2nnc3c(=O)n(Cc4ccccn4)cnc32)c1	none
Cc1ccc(C)c(S(=O)(=O)N2CCN(C(=O)c3ccccn3)CC2)c1	none
CCc1cc2ccc(C)cc2nc1SCC(=O)N1CCN(C(=O)c2ccco2)CC1	IL-1B inflam inh inconclusive, DT40 TDP1 no CPT 18µM, DT40 TDP1 CPT inconclusive, TGFb inhibitor inconclusive
O=S(=O)(c1ccc(Cl)cc1)N1c2ccccc2Oc2nc3ccccc3nc21	DT40 TDP1 no CPT 16µM, DT40 TDP1 CPT 23µM
